Experimental data reported in article PMC11006913.

target: HOXA7 (Homo sapiens, UniProt P31268 116-202); assay: PBM; 200 nM protein, PBS; details: dsDNA, one strand shown
Sequence (P31268 116-202): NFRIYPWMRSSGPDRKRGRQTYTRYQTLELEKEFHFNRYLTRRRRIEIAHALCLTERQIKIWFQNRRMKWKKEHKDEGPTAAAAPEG

Row | Sequence | binding signal
1 | CCCCCGAC | 8.66 upbm affinity estimate (log intensity, higher = more binding, comparable within an allelic series)
2 | ATAAGTAT | 9.57 upbm affinity estimate (log intensity, higher = more binding, comparable within an allelic series)
3 | CGCAGGTC | 8.46 upbm affinity estimate (log intensity, higher = more binding, comparable within an allelic series)
4 | GTCAGGCA | 8.57 upbm affinity estimate (log intensity, higher = more binding, comparable within an allelic series)
5 | TAATTCAA | 9.8 upbm affinity estimate (log intensity, higher = more binding, comparable within an allelic series)
6 | AGGCTCTC | 8.46 upbm affinity estimate (log intensity, higher = more binding, comparable within an allelic series)
7 | GAAGGGAC | 8.46 upbm affinity estimate (log intensity, higher = more binding, comparable within an allelic series)
8 | GCTTTCGA | 8.45 upbm affinity estimate (log intensity, higher = more binding, comparable within an allelic series)
9 | CATTTACA | 9.74 upbm affinity estimate (log intensity, higher = more binding, comparable within an allelic series)
10 | GAGCCAGC | 8.52 upbm affinity estimate (log intensity, higher = more binding, comparable within an allelic series)
11 | AGAATGAT | 9.52 upbm affinity estimate (log intensity, higher = more binding, comparable within an allelic series)
12 | CCAGGTCG | 8.48 upbm affinity estimate (log intensity, higher = more binding, comparable within an allelic series)
13 | AGGCAAGG | 8.35 upbm affinity estimate (log intensity, higher = more binding, comparable within an allelic series)
14 | CATTATGC | 10.3 upbm affinity estimate (log intensity, higher = more binding, comparable within an allelic series)
15 | AGGTCAGA | 8.56 upbm affinity estimate (log intensity, higher = more binding, comparable within an allelic series)
16 | TAGTTTAA | 9.76 upbm affinity estimate (log intensity, higher = more binding, comparable within an allelic series)
17 | AGAGCCTG | 8.58 upbm affinity estimate (log intensity, higher = more binding, comparable within an allelic series)
18 | GACAGCGA | 8.31 upbm affinity estimate (log intensity, higher = more binding, comparable within an allelic series)
19 | CGTGCAAG | 8.47 upbm affinity estimate (log intensity, higher = more binding, comparable within an allelic series)
20 | AGAGCAAG | 8.36 upbm affinity estimate (log intensity, higher = more binding, comparable within an allelic series)

Row | Sequence | binding signal
21 | AAAATGAC | 10 upbm affinity estimate (log intensity, higher = more binding, comparable within an allelic series)
22 | CGTCCACC | 8.57 upbm affinity estimate (log intensity, higher = more binding, comparable within an allelic series)
23 | CCTTATAA | 9.62 upbm affinity estimate (log intensity, higher = more binding, comparable within an allelic series)
24 | CACGGAAG | 8.42 upbm affinity estimate (log intensity, higher = more binding, comparable within an allelic series)
25 | AGACGGGA | 8.62 upbm affinity estimate (log intensity, higher = more binding, comparable within an allelic series)
26 | TGAGAGCA | 8.62 upbm affinity estimate (log intensity, higher = more binding, comparable within an allelic series)
27 | AGACGGCG | 8.6 upbm affinity estimate (log intensity, higher = more binding, comparable within an allelic series)
28 | GATTAAAC | 9.54 upbm affinity estimate (log intensity, higher = more binding, comparable within an allelic series)
29 | CTCATTTA | 9.93 upbm affinity estimate (log intensity, higher = more binding, comparable within an allelic series)
30 | CCGTAATA | 10.2 upbm affinity estimate (log intensity, higher = more binding, comparable within an allelic series)
31 | AGCCGCTG | 8.52 upbm affinity estimate (log intensity, higher = more binding, comparable within an allelic series)
32 | AGTAGTTA | 10 upbm affinity estimate (log intensity, higher = more binding, comparable within an allelic series)
33 | AGAAGGCG | 8.35 upbm affinity estimate (log intensity, higher = more binding, comparable within an allelic series)
34 | AGAAGAAA | 8.53 upbm affinity estimate (log intensity, higher = more binding, comparable within an allelic series)
35 | CCATTATA | 11.2 upbm affinity estimate (log intensity, higher = more binding, comparable within an allelic series)
36 | GGCGGTCA | 8.58 upbm affinity estimate (log intensity, higher = more binding, comparable within an allelic series)
37 | GCGGCTAC | 8.37 upbm affinity estimate (log intensity, higher = more binding, comparable within an allelic series)
38 | ACTGAAGG | 8.48 upbm affinity estimate (log intensity, higher = more binding, comparable within an allelic series)
39 | CAATTGCG | 9.48 upbm affinity estimate (log intensity, higher = more binding, comparable within an allelic series)
40 | CTTCTAGA | 8.36 upbm affinity estimate (log intensity, higher = more binding, comparable within an allelic series)

target: HOXA7 (Homo sapiens, UniProt P31268 116-202, W177C); assay: PBM; 200 nM protein, PBS; details: dsDNA, one strand shown
Sequence (P31268 116-202 W177C): as the sequence (P31268 116-202) above, with W62C counted along it

Row | Sequence | binding signal
41 | CCCCCGAC | 8.36 upbm affinity estimate (log intensity, higher = more binding, comparable within an allelic series)
42 | ATAAGTAT | 8.76 upbm affinity estimate (log intensity, higher = more binding, comparable within an allelic series)
43 | CGCAGGTC | 8.44 upbm affinity estimate (log intensity, higher = more binding, comparable within an allelic series)
44 | GTCAGGCA | 8.43 upbm affinity estimate (log intensity, higher = more binding, comparable within an allelic series)
45 | TAATTCAA | 8.74 upbm affinity estimate (log intensity, higher = more binding, comparable within an allelic series)
46 | AGGCTCTC | 8.32 upbm affinity estimate (log intensity, higher = more binding, comparable within an allelic series)
47 | GAAGGGAC | 8.39 upbm affinity estimate (log intensity, higher = more binding, comparable within an allelic series)
48 | GCTTTCGA | 8.45 upbm affinity estimate (log intensity, higher = more binding, comparable within an allelic series)
49 | CATTTACA | 8.8 upbm affinity estimate (log intensity, higher = more binding, comparable within an allelic series)
50 | GAGCCAGC | 8.41 upbm affinity estimate (log intensity, higher = more binding, comparable within an allelic series)
51 | AGAATGAT | 8.8 upbm affinity estimate (log intensity, higher = more binding, comparable within an allelic series)
52 | CCAGGTCG | 8.45 upbm affinity estimate (log intensity, higher = more binding, comparable within an allelic series)
53 | AGGCAAGG | 8.48 upbm affinity estimate (log intensity, higher = more binding, comparable within an allelic series)
54 | CATTATGC | 8.86 upbm affinity estimate (log intensity, higher = more binding, comparable within an allelic series)
55 | AGGTCAGA | 8.58 upbm affinity estimate (log intensity, higher = more binding, comparable within an allelic series)
56 | TAGTTTAA | 8.8 upbm affinity estimate (log intensity, higher = more binding, comparable within an allelic series)
57 | AGAGCCTG | 8.43 upbm affinity estimate (log intensity, higher = more binding, comparable within an allelic series)
58 | GACAGCGA | 8.41 upbm affinity estimate (log intensity, higher = more binding, comparable within an allelic series)
59 | CGTGCAAG | 8.43 upbm affinity estimate (log intensity, higher = more binding, comparable within an allelic series)
60 | AGAGCAAG | 8.46 upbm affinity estimate (log intensity, higher = more binding, comparable within an allelic series)

Row | Sequence | binding signal
61 | AAAATGAC | 8.89 upbm affinity estimate (log intensity, higher = more binding, comparable within an allelic series)
62 | CGTCCACC | 8.48 upbm affinity estimate (log intensity, higher = more binding, comparable within an allelic series)
63 | CCTTATAA | 8.88 upbm affinity estimate (log intensity, higher = more binding, comparable within an allelic series)
64 | CACGGAAG | 8.45 upbm affinity estimate (log intensity, higher = more binding, comparable within an allelic series)
65 | AGACGGGA | 8.51 upbm affinity estimate (log intensity, higher = more binding, comparable within an allelic series)
66 | TGAGAGCA | 8.54 upbm affinity estimate (log intensity, higher = more binding, comparable within an allelic series)
67 | AGACGGCG | 8.4 upbm affinity estimate (log intensity, higher = more binding, comparable within an allelic series)
68 | GATTAAAC | 8.63 upbm affinity estimate (log intensity, higher = more binding, comparable within an allelic series)
69 | CTCATTTA | 8.72 upbm affinity estimate (log intensity, higher = more binding, comparable within an allelic series)
70 | CCGTAATA | 8.79 upbm affinity estimate (log intensity, higher = more binding, comparable within an allelic series)
71 | AGCCGCTG | 8.43 upbm affinity estimate (log intensity, higher = more binding, comparable within an allelic series)
72 | AGTAGTTA | 8.75 upbm affinity estimate (log intensity, higher = more binding, comparable within an allelic series)
73 | AGAAGGCG | 8.41 upbm affinity estimate (log intensity, higher = more binding, comparable within an allelic series)
74 | AGAAGAAA | 8.55 upbm affinity estimate (log intensity, higher = more binding, comparable within an allelic series)
75 | CCATTATA | 8.97 upbm affinity estimate (log intensity, higher = more binding, comparable within an allelic series)
76 | GGCGGTCA | 8.5 upbm affinity estimate (log intensity, higher = more binding, comparable within an allelic series)
77 | GCGGCTAC | 8.37 upbm affinity estimate (log intensity, higher = more binding, comparable within an allelic series)
78 | ACTGAAGG | 8.52 upbm affinity estimate (log intensity, higher = more binding, comparable within an allelic series)
79 | CAATTGCG | 8.54 upbm affinity estimate (log intensity, higher = more binding, comparable within an allelic series)
80 | CTTCTAGA | 8.5 upbm affinity estimate (log intensity, higher = more binding, comparable within an allelic series)
